# Source: PubChem BioAssay (NCI)
# Compounds without any hit were thinned out: in the full panel of roughly 83,000, 20% have a hit.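 48-hour exposure, single concentration, 96-well plates; percent growth endpoint where 0 means no net growth. Active: below 10.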 Active and inactive are the calls of the source.
# Test system: UACC-62 melanoma
# Test: NCI-60 one-dose screen, 48 h (100 = growth as untreated, 0 = no growth, -100 = all killed)
# Details: 10 µM unless noted
row,Structure (SMILES),growth
1,COc1cc(-c2nc(SCCC(C)C)nc(Nc3ccccc3)c2C#N)cc(OC)c1OC,71.8% (inactive)
2,O=C(N/N=C\c1cc(Cl)ccc1O)N/N=C/c1cc(Cl)ccc1O,54.7% (inactive)
3,Cc1ccc(S(=O)(=O)Oc2ccc([N+](=O)[O-])cc2[N+](=O)[O-])cc1,82.5% (inactive)
4,COCCCNc1nc(NC(=O)c2cc(OC)cc(OC)c2)cc(-c2cccnc2)n1,111% (inactive)
5,CC1(C)CC[C@]2(C(=O)O)CC[C@]3(C)C(=CC[C@@H]4[C@@]5(C)C/C(=C/c6ccco6)C(=O)C(C)(C)[C@@H]5CC[C@]43C)[C@@H]2C1,-89.7% [100 µM] (active)
6,O=C(N=c1n(-c2ccccc2)nc2n1CCN2C1=NCCN1)c1ccc(Cl)cc1,64.1% (inactive)

# Test system: LOX IMVI melanoma
# Test: as above
# Details: 10 µM unless noted
row,Structure (SMILES),growth
1,CC1=CCc2ccccc21,105% (inactive)
2,O=C1Nc2ccccc2/C1=C/C(=O)c1ccc(N2CCCCC2)cc1,43.3% (inactive)
3,COc1ccc2nc3c(cc2c1)C(=O)CC(c1ccccc1)C3 (stereo not drawn),36.1% (inactive)
4,Oc1ccc(N=Nc2nccs2)c(O)c1,40% (inactive)
5,Cc1cc(-c2ccc(N=Nc3c(S(=O)(=O)O)cc4cc(S(=O)(=O)O)cc(N)c4c3O)c(C)c2)ccc1N=Nc1cc(S(=O)(=O)O)c2ccccc2c1O,106% (inactive)
6,C#CCNC(=O)CC[C@]1(C)[C@H]2CC[C@@H]3[C@@H]([C@@](C)(O)CCC=C(C)C)CC[C@@]3(C)[C@]2(C)CC[C@H]1C(=C)C,-67.7% [100 µM] (active)
7,CC(=O)Nc1ccc2nc3ccc(NC(C)=O)cc3[n+](-c3ccccc3)c2c1,96.8% (inactive)
8,CCN(CC)CCCCCCNc1cccc2cc(Br)cnc12,69.3% (inactive)
9,COc1ccc(NC(=S)NNc2ccc(-c3ccc(OC)c(OC)c3)nn2)cc1,97.8% (inactive)
10,O=[N+]([O-])c1cc([N+](=O)[O-])c(NN=C(c2ccc(O)cc2)c2ccc(O)cc2)cc1Cl,-94% (active)
11,CC(C)C1=NOC(=O)C1=Cc1cn(-c2ccccc2)nc1-c1cccc([N+](=O)[O-])c1,0.102% (active)
12,C=C(C)[C@@H]1CC[C@]2(C(=O)NCCNCCNCCN)CC[C@]3(C)[C@H](CC[C@@H]4[C@@]5(C)CC[C@H](O)C(C)(C)[C@@H]5CC[C@]43C)[C@@H]12,-41% [100 µM] (active)
13,O=C1COCCN1c1ccc(Nc2nc(Cl)nc(N3CCOCC3)n2)cc1,93.8% (inactive)
14,Cn1cc(-c2noc(-c3cn(C)c4ncc(F)cc34)n2)c2cc(Br)ccc21,70.7% (inactive)
15,CC1(C)NCCC[C@]2(C)[C@H]3C=CC4=C5C[C@](C)(CO)CC[C@]5(C)CC[C@@]4(C)[C@]3(C)CC[C@@H]12,-91.5% [100 µM] (active)
16,CCCC(NC(=O)OCc1ccccc1)C(=O)O (stereo not drawn),99.5% (inactive)
17,CC(C)C1=NOC(=O)C1=Cc1cn(-c2ccccc2)nc1-c1ccc(Cl)cc1,6.02% (active)
18,COc1cc(OC)cc(C(=O)Nc2cc(-c3cccnc3)nc(NCCCN3CCOCC3)n2)c1,88.1% (inactive)
19,Brc1ccc2c(c1)CN(C1CCCCC1)CO2,95.1% (inactive)
20,CC/C=C(\C)C(CCC)(CN=O)C(=O)OCC (stereo not drawn),99.7% (inactive)
21,O=C(Nc1ccc(F)cc1)c1ccccc1,105% (inactive)
22,O=C(O)c1cccc(CN2CCN(c3cc4c(cc3F)c(=O)c(C(=O)O)cn4C3CC3)CC2)c1O,97.9% (inactive)
23,COC(=O)c1c(C)[nH]c(/C=C2\N=C(c3ccc[nH]3)C=C2OC)c1C,-56.8% (active)
24,C=CCCC1(C)NC(=O)NC1=O (stereo not drawn),93.7% (inactive)
25,O=[N+]([O-])c1cccc(N=NNc2cccc([N+](=O)[O-])c2)c1,89.1% (inactive)
26,Cc1ccc(N)c(O)c1,86.6% (inactive)
27,CCN(CC)c1ccc2cc(NC(=O)OCCNC(=O)CCNC(=O)[C@H](CC(C)C)NC(=O)C(C)(C)NC(=O)C(C)(C)NC(=O)[C@H](CC(C)C)NC(=O)CCNC(=O)C(C)(C)NC(=O)[C@H](CC(C)C)NC(=O)CCNC(=O)[C@@](C)(CC)NC(=O)[C@H](C)NC(=O)CCNC(=O)C(C)(C)NC(=O)[C@H](C)NC(=O)[C@@H]3CCCN3C(=O)[C@@](C)(CC)NC(=O)[C@H](Cc3ccccc3)NC(=O)C3CCCN3C(=O)C(C)(C)NC(=O)C3CCCN3C(=O)C(C)(C)NC(C)=O)c(=O)oc2c1 (stereo partly drawn),-85% (active)
